DAX1 inh-1: inhibitors of DAX1 repression of SF-1 activated StAR promoter; inhibition, % at 6.8 µM; 1.1% of 370,000 active; HEK293T StAR-luciferase reporter, SF-1/DAX-1 repression relief; AID 652010;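 active = inhibition above the mean over all tested compounds plus 3 SD, cut at about 3.6% in these data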;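 note: higher inhibition means more luminescence from relief of DAX-1 repression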
ssDAF-12 act: activators of S. stercoralis DAF-12 nuclear receptor; activation, % at 6.8 µM; HEK293 ssDAF-12/GRIP1 lit1-tk-luc reporter, luminescence; % of 3 µM dafachronic acid response; 1% of 370,000 active;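 active = activation above the mean over all tested compounds plus 3 SD, cut at about 0.9% in these data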
DAX1 inh-2: inhibitors of human orphan nuclear receptor DAX1 (NR0B1) | P51843 | HEK293 Gal4-DAX1 luciferase reporter, luminescence | inhibition, % at 6.75 µM | 0.99% of 340,000 active;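 active = inhibition above the mean over all tested compounds plus 3 SD, cut at about 4.2% in these data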;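 note: inhibition shows as a rise in luminescence from relieved DAX1 repression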
Target sequence (P51843 207-470 limits assumed): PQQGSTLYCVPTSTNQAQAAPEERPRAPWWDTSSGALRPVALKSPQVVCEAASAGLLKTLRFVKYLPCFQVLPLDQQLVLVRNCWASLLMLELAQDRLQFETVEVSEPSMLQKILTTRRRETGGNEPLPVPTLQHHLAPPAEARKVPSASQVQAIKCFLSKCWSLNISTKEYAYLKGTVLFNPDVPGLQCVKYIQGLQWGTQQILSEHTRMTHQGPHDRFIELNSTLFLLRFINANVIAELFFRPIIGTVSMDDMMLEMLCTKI
hcDAF12 agonist: activates DAF-12 receptor from parasite H. contortus; HEK293 hcDAF-12 lit1-tk-luc reporter, luminescence; 0% DMSO, 100% Δ7-dafachronic acid; activation, % at 6.8 µM; 1.4% of 370,000 active; AID 652067;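 active = activation above the mean of all tested compounds plus 3 SD, cut at about 5.5% in these data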
hgDAF12 agonist: hgDAF-12 agonism, primary luciferase screen | HEK293 GAL4-hgDAF12 UAS-luciferase reporter, agonist luminescence; normalized to butyrate control | activation, % at 6.8 µM | 1.8% of 370,000 active | AID 687014;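 active = activation above a cutoff set at the mean of all screened compounds plus 3 SD, cut at about 10% in these data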
Hits are given with their value; i = inactive; nt = no result given. In the library only some 4.1% were active in any assay of this set; here they are far more common.

SMILES	DAX1 inh-1	ssDAF-12 act	DAX1 inh-2	hcDAF12 agonist	hgDAF12 agonist
O=C(CSc1nc2ccccc2s1)N1CCCCC1	i	i	i	i	12
ClCc1csc(-c2ccc(Cl)cc2)n1	i	i	i	i	i
CC1CCCCN1C(=O)COC(=O)c1cc(Cl)c2c(c1)OCO2 (centres undefined)	3.7	i	i	i	i
COc1ccc(-c2csc(-c3ccc(O)cc3)n2)cc1	i	i	i	i	13
CC1Cc2ccccc2N1C(=O)c1cc2cccnc2n(C)c1=O (centres undefined)	i	i	i	5.6	i
COc1ccc(-c2noc(C3CCCN(C(=O)Nc4ccccc4F)C3)n2)cc1 (centres undefined)	i	i	i	i	11
C#CCOCCOCCOCCNc1nc(N2CCN(C(=O)[C@H](CCCCN)n3cc(CN)nn3)CC2)nc(N2CCN(C(=O)[C@H](CCCCN)n3cc([C@@H](N)CC(N)=O)nn3)CC2)n1	i	i	i	i	i
COC(=O)c1ccc(NC(=O)C(=O)c2c[nH]c3ccccc23)cc1	i	1.8	i	6.3	i
O=C(CCCn1c(=O)oc2ccccc21)N1CCc2ccccc2C1	i	i	i	7.9	i
NC(=O)C(=O)N/N=C1\CCc2ccccc21	i	i	i	6.0	i
COc1ccc(C(=O)CSc2nccn2C)cc1	i	i	i	i	12
O=C(N/N=C/c1ccccn1)c1cccs1	i	1.5	i	i	i
CCc1ccccc1OCC(=O)OCC(=O)Nc1cc(C)on1	3.8	i	i	i	i
Cc1sc(NC(=O)C2CC(=O)N(Cc3ccco3)C2)nc1-c1ccccc1 (centres undefined)	i	i	i	i	i
CN1CCN(C(=O)CCc2nc3ccccc3c(=O)[nH]2)CC1	i	i	i	6.0	i
C#CCOCCOCCOCCNc1nc(N2CCN(C(=O)[C@H](CCCCN)n3cc([C@@H](N)CC(N)=O)nn3)CC2)nc(N2CCN(C(=O)[C@H](CCCCN)n3cc([C@@H](N)CC(N)=O)nn3)CC2)n1	i	i	4.5	i	i
CN(C)c1cccc2c1c(NC(=O)Nc1ccccc1)nn2C	i	i	4.3	i	i
COc1ccc(C(=O)c2[nH]c(N)c(C(=O)c3c[nH]c4ccccc34)c2-c2ccc(F)c(OC)c2)cc1	i	i	nt	i	i
C=CCN1C(=O)[C@H](CC(=O)N2CCOCC2)[C@@]2(C(=O)OCC)CCCC=C12	i	i	nt	i	i
Cc1cc(N2CCCN(C)CC2)nc2cc(Cl)ccc12	i	1.1	i	i	i
COc1ccc(-c2cn3nc(C)c(C)nc3n2)cc1OC	i	i	i	i	i
Cc1cccc(C(=O)Nc2nc3ncccn3c2-c2ccc(C(F)(F)F)cc2)c1	i	i	nt	i	i
CSC[C@H]1CN(Cc2ccccc2)C(=O)[C@@H]1CC(=O)Nc1ccc(Br)cc1	i	i	i	i	i
COC(=O)c1ccc(N2CCN(CC(=O)c3ccc(C)cc3)CC2)c([N+](=O)[O-])c1	i	i	i	6.0	i
O=C(O)C1C2C=CC(C2)C1C(=O)N1CCc2ccccc21 (centres undefined)	i	i	i	5.6	i
SMILES	DAX1 inh-1	ssDAF-12 act	DAX1 inh-2	hcDAF12 agonist	hgDAF12 agonist
O=C(Nc1cccc(C(F)(F)F)c1)OC1CC2CC1[C@H]1CCCCN1[C@H]2Cc1ccccc1 (some centres undefined)	i	i	nt	i	i
O=C(NC1=NCCS1)c1ccccc1F	i	i	nt	i	i
COc1ccc(C2=NN(S(=O)(=O)c3ccccc3)C(c3ccccc3)C2)cc1 (centres undefined)	i	i	i	i	i
COc1cccc(NC(=O)NCCC2=CCCCC2)c1	i	i	i	i	i
COc1ccccc1C1CC(c2ccccc2)=NN1S(=O)(=O)c1ccccc1 (centres undefined)	i	i	i	i	11
CC(=O)Nc1ccc(NC(=O)C2CCCN2C(=O)Nc2ccc(F)c([N+](=O)[O-])c2)cc1 (centres undefined)	i	i	4.9	i	i
COc1cc(/C=C/C(=O)NC(=O)c2ccccc2O)ccc1O	i	i	i	i	i
CCN(CC(=O)Nc1ccccc1SC)Cc1nc2ccccc2c(=O)[nH]1	i	i	5.0	i	i
CN(C)S(=O)(=O)c1ccc(C(=O)Nc2nnc(SCC(=O)NCC3CCCO3)s2)cc1 (centres undefined)	i	i	i	i	i
CCCCOc1ccc(-c2[nH]ncc2C=O)cc1	i	i	5.1	i	13
O=C(N/N=C1\CCCc2ccccc21)c1ccccc1Cl	i	i	i	i	i
O=C(NCCN1C(=O)C2C3C=CC(C3)C2C1=O)Nc1ccccc1 (centres undefined)	i	i	i	i	i
COc1cc(CCN(C(=O)c2cc3ccccc3[nH]2)C(c2ccccn2)c2nc3ccccc3[nH]2)cc(OC)c1 (centres undefined)	i	1.1	nt	i	i
O=C1c2cccc3cccc(c23)C(=O)C1(O)O	i	i	i	5.8	i
CC(C)c1ccc(C2OCC(C)([N+](=O)[O-])CO2)cc1 (centres undefined)	3.9	i	i	i	i
CCCCS/C(N)=N/N=C/c1cc(C)ccc1O	i	i	i	i	i
C[C@@H]1CCCCO[C@@H](CN(C)C(=O)CCC(F)(F)F)[C@@H](C)CN([C@H](C)CO)C(=O)c2cc(NS(=O)(=O)c3cccs3)ccc2O1	i	i	nt	i	i
COc1cccc(CNS(=O)(=O)c2cc3c(cc2Br)CC(C)N3C(C)=O)c1 (centres undefined)	i	i	nt	i	i
Oc1cc(-c2ccc(N3CCCCC3)nc2)cc2cccnc12	nt	nt	5.6	nt	nt
Cc1csc2c(=O)sc(NC(=O)c3cccs3)nc12	i	i	nt	i	i
CCOC(=O)c1c(NC(=O)c2ccc(N3C(=O)C4C5C=CC(C5)C4C3=O)cc2)sc2c1CCCC2 (centres undefined)	i	i	i	i	i
Cc1c(COC(=O)NC(C)C)c(COC(=O)NC(C)C)c2n1CS(=O)(=O)C2	i	i	nt	i	i
COc1ccc(C(=O)NCC2CCN(C(=O)C(=O)c3cccs3)CC2)c(OC)c1	i	i	nt	i	i
COCCN1C(=O)[C@H]2C[C@@]13O[C@H](c1ccc(C(F)(F)F)cc1)N=C3C[C@H](c1ccccc1)[C@H]2C	i	i	nt	i	i
Cc1ccc(C(=O)N[C@H](C(=O)OCC(=O)NC2CCS(=O)(=O)C2)C(C)C)cc1 (some centres undefined)	i	1.5	i	i	i
SMILES	DAX1 inh-1	ssDAF-12 act	DAX1 inh-2	hcDAF12 agonist	hgDAF12 agonist
Cc1c(NC(=O)c2ccc(NS(=O)(=O)c3ccc(F)c(F)c3)cc2)c(=O)n(-c2ccccc2)n1C	3.7	i	i	i	i
CCc1ccccc1-c1cc(C(C)=O)c2n(c1=O)CCC2	i	i	nt	i	i
Cc1ccc2c(c1C)NC(=O)C21N2CCCC2C(C(=O)c2ccc3ccccc3c2)C12C(=O)Nc1ccccc12 (centres undefined)	i	1.1	i	i	i
Cc1ccccc1NC(=S)c1nc2ccccc2[nH]1	i	1.2	i	5.8	i
CN(C)c1ccc(/C=N/NC(=O)c2ccccn2)cc1	i	1.3	i	i	12
CCC(=O)Nc1ccc(S(=O)(=O)Nc2nccs2)cc1	i	i	4.3	i	i
O=c1[nH]cccc1-c1nc2ccccc2n1Cc1cccc(F)c1	i	i	i	i	i
Cc1ccccc1-c1nnc(Cc2ccccc2)o1	i	i	i	i	11.7
COc1cccc(N(CC(=O)NC2CCCCC2)C(=O)CCC(=O)Nc2nccs2)c1	i	i	i	i	i
COc1ccc(OCC(O)CNC(=O)c2ccccc2)cc1 (centres undefined)	i	i	i	i	i

Assay outcomes from PubChem.
